Measured values: PubChem BioAssay AID1159580 (chemical genetic matrix, 2015)
The campaign covered roughly 5,500 compounds. About 2,000 (36%) were called active. Inconclusive results (about 18%) are left out. No stated cut-off is given here; in the data, active means normalized growth mostly below about 0.91 (no sharp cut-off); inconclusive means no clear call, values can overlap the other calls; inactive means mostly above about 0.92. Some of the results follow.

Assay: chemical genetic growth profiling, strain panel (AID 1159580);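 further: tested at 20 µM; growth read once vehicle control cultures reached saturation at 30 °C; 1 = growth at the plate median or of vehicle wells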
Details: S. cerevisiae deletion strains, growth OD

Measured: normalized growth

CC(=O)O[C@@H]1C[C@@]2(C)C(CC[C@@H]2C(C)=O)C2CCC3=CC(=O)CC[C@]3(C)C21 (stereo not given in full)
inactive: locus YAL021C, strain ccr4, stronger effect = lower value 0.996 | locus YAL026C, strain drs2, stronger effect = lower value 1.03 | locus YAL030W, strain snc1, stronger effect = lower value 1.01 | locus YBL061C, strain skt5, stronger effect = lower value 1.01 | locus YBR009C, strain hhf1, stronger effect = lower value 1.06 | locus YBR023C, strain chs3, stronger effect = lower value 1 | locus YBR171W, strain sec66, stronger effect = lower value 0.964 | locus YBR231C, strain swc5, stronger effect = lower value 1.02 | locus YBR279W, strain paf1, stronger effect = lower value 1 | locus YCL011C, strain gbp2, stronger effect = lower value 1.02 | locus YCL016C, strain dcc1, stronger effect = lower value 1.02 | locus YCL061C, strain MRC1, stronger effect = lower value 1.01 | locus YCL069W, strain vba3, stronger effect = lower value 1.02 | locus YCR088W, strain abp1, stronger effect = lower value 1.02 | locus YDL005C, strain med2, stronger effect = lower value 1.01 | locus YDL040C, strain nat1, stronger effect = lower value 1.01 | locus YDR001C, strain nth1, stronger effect = lower value 0.997 | locus YDR069C, strain doa4, stronger effect = lower value 1.02 | locus YDR137W, strain rgp1, stronger effect = lower value 0.974 | locus YDR159W, strain sac3, stronger effect = lower value 1.02 | locus YDR195W, strain ref2 1.06 | locus YDR297W, strain sur2, stronger effect = lower value 1.01 | locus YDR334W, strain swr1, stronger effect = lower value 1.03 | locus YDR335W, strain msn5, stronger effect = lower value 1 | locus YDR392W, strain spt3, stronger effect = lower value 0.863 | locus YEL003W, strain gim4, stronger effect = lower value 1.02 | locus YEL037C, strain rad23, stronger effect = lower value 1.01 | locus YEL061C, strain CIN8 (second series), stronger effect = lower value 1.02 | locus YER015W, strain faa2, stronger effect = lower value 1.01 | locus YER016W, strain bim1, stronger effect = lower value 1.02 | locus YER111C, strain swi4, stronger effect = lower value 1.01 | locus YER155C, strain BEM2 (second series), stronger effect = lower value 1.04 | locus YFR010W, strain ubp6, stronger effect = lower value 1.02 | locus YGL167C, strain pmr1, stronger effect = lower value 1.02 | locus YGL173C, strain kem1, stronger effect = lower value 1.03 | locus YGL227W, strain vid30, stronger effect = lower value 1.01 | locus YGL240W, strain doc1, stronger effect = lower value 1.04 | locus YGL253W, strain hxk2, stronger effect = lower value 1 | locus YHR013C, strain ard1, stronger effect = lower value 0.974 | locus YHR027C, strain rpn1, stronger effect = lower value 1.01 | locus YHR030C, strain SLT2, stronger effect = lower value 0.967 | locus YHR079C, strain IRE1, stronger effect = lower value 0.985 | locus YHR142W, strain chs7, stronger effect = lower value 0.947 | locus YJL092W, strain hpr5, stronger effect = lower value 1.01 | locus YJL095W, strain BCK1 (second series), stronger effect = lower value 1.02 | locus YJL095W, strain BCK1, stronger effect = lower value 0.997 | locus YJL115W, strain asf1, stronger effect = lower value 1.01 | locus YJL129C, strain trk1, stronger effect = lower value 0.95 | locus YJL154C, strain vps35, stronger effect = lower value 1.01 | locus YJL164C, strain tpk1, stronger effect = lower value 0.985 | locus YJL166W, strain qcr8, stronger effect = lower value 1.01 | locus YJL187C, strain SWE1, stronger effect = lower value 1.01 | locus YJR066W, strain TOR1, stronger effect = lower value 0.953 | locus YKL160W, strain elf1, stronger effect = lower value 0.965 | locus YKR026C, strain gcn3, stronger effect = lower value 1.01 | locus YKR091W, strain srl3, stronger effect = lower value 1.01 | locus YLL001W, strain dnm1, stronger effect = lower value 1.02 | locus YLL026W, stronger effect = lower value 1.02 | locus YLL041C, strain sdh2, stronger effect = lower value 1 | locus YLR027C, strain aat2, stronger effect = lower value 0.998 | locus YLR113W, strain HOG1, stronger effect = lower value 1.02 | locus YLR221C, strain rsa3, stronger effect = lower value 0.969 | locus YLR258W, strain gsy2, stronger effect = lower value 1.04 | locus YLR262C, strain YPT6 (second series), stronger effect = lower value 0.964 | locus YLR320W, strain mms22, stronger effect = lower value 0.97 | locus YLR342W, strain FKS1, stronger effect = lower value 1.02 | locus YLR357W, strain rsc2, stronger effect = lower value 1.03 | locus YLR370C, strain arc18, stronger effect = lower value 1 | locus YLR384C, strain iki3, stronger effect = lower value 1.01 | locus YML120C, strain ndi1, stronger effect = lower value 0.981 | locus YMR058W, strain fet3, stronger effect = lower value 1.01 | locus YMR125W, strain sto1, stronger effect = lower value 1.02 | locus YMR129W, stronger effect = lower value 1.01 | locus YMR205C, strain PFK2, stronger effect = lower value 1.05 | locus YMR231W, strain pep5, stronger effect = lower value 1.02 | locus YNL071W, strain lat1, stronger effect = lower value 0.97 | locus YNL183C, strain NPR1, stronger effect = lower value 0.984 | locus YNL209W, strain ssb2, stronger effect = lower value 1 | locus YNL248C, strain rpa49, stronger effect = lower value 0.953 | locus YNL322C, strain KRE1 (second series), stronger effect = lower value 1.01 | locus YNR049C, strain mso1, stronger effect = lower value 1.01 | locus YOR001W, strain rrp6, stronger effect = lower value 0.947 | locus YOR070C, strain gyp1, stronger effect = lower value 1.01 | locus YOR080W, strain dia2, stronger effect = lower value 1.01 | locus YOR083W, strain WHI5, stronger effect = lower value 0.953 | locus YOR106W, strain vam3, stronger effect = lower value 0.974 | locus YOR231W, strain MKK1, stronger effect = lower value 0.979 | locus YOR265W, strain rbl2, stronger effect = lower value 1 | locus YOR270C, strain vph1, stronger effect = lower value 0.999 | locus YOR290C, strain snf2, stronger effect = lower value 0.98 | locus YPL051W, strain arl3, stronger effect = lower value 0.976 | locus YPL078C, strain atp4, stronger effect = lower value 0.97 | locus YPL106C, strain sse1, stronger effect = lower value 1.03 | locus YPL240C, strain hsp82, stronger effect = lower value 0.984 | locus YPL256C, strain CLN2, stronger effect = lower value 0.973
